Assay results published in PubChem BioAssay (NCATS).
Active and inactive are the calls of the source. The rule behind the calls is not given here.

conditions: Ebola virus entry assay, reporter ratio channel; Channel type: primary

SMILES | AC50 | outcome
CN1CCCN(C(c2ccccc2)c2ccc(Cl)cc2)CC1 (stereo not drawn) | 3.16 µM (active) | –
Cc1nc(C2CCCCC2)c(-c2ccc(S(N)(=O)=O)c(F)c2)o1 | 31.6 µM (active) | –
C[n+]1cc2c3c(ccc2c2ccc4cc5c(cc4c21)OCO5)OCO3 | 17.8 µM (active) | –
Clc1ccc(Cn2c(CN3CCCC3)nc3ccccc32)cc1 | 22.4 µM (active) | –
Clc1ccc(C(Cn2ccnc2)OCc2c(Cl)cccc2Cl)c(Cl)c1 (stereo not drawn) | 8.91 µM (active) | –
CC1=C(C)C(=O)C(C(CCCCCC(=O)O)c2ccccc2)=C(C)C1=O (stereo not drawn) | – | inactive
CC[C@]12CCCN3CCc4c(n(c5ccccc45)C(=O)C1)[C@@H]32 | 28.2 µM (active) | –
CC(C)N=C(N)/N=C(\N)Nc1ccc(Cl)cc1 | 39.8 µM (active) | –
Nc1ccc2cc3ccc(N)cc3nc2c1 | 39.8 µM (active) | –
COC(=O)[C@H]1[C@H]2C[C@@H]3c4[nH]c5cc(OC)ccc5c4CCN3C[C@H]2C[C@@H](OC(=O)COc2ccc(OC)cc2)[C@@H]1OC | 25.1 µM (active) | –
CN(C)CCCN1c2ccccc2Sc2ccc(C(F)(F)F)cc21 | 2.82 µM (active) | –
OC(CCN1CCCCC1)(c1ccccc1)c1ccccc1 | 28.2 µM (active) | –
CN1CCC(=C2c3ccccc3CCc3sccc32)CC1 | 8.91 µM (active) | –
COc1ccc(CCN(C)CCCC(C#N)(c2cc(OC)c(OC)c(OC)c2)C(C)C)cc1OC (stereo not drawn) | 14.1 µM (active) | –
O=c1[nH]c2ccccc2n1CCCN1CCN(C(c2ccccc2)c2ccccc2)CC1 | 3.98 µM (active) | –
CCCCOc1ccc(C(=O)CCN2CCCCC2)cc1 | 31.6 µM (active) | –
Cc1ccc2c(Br)cc(Br)c(O)c2n1 | 39.8 µM (active) | –
O=C1NCCN1CCN1CCC(c2cn(-c3ccc(F)cc3)c3ccc(Cl)cc23)CC1 | 1 µM (active) | –
CN(C)c1ccc(C(=C2C=CC(=[N+](C)C)C=C2)c2ccccc2)cc1 | 0.708 µM (active) | –

SMILES | AC50 | outcome
CCC(C(=O)OCCOCCN(CC)CC)c1ccccc1 (stereo not drawn) | 22.4 µM (active) | –
CC(C)(C)C(=O)OCOC(=O)C1N2C(=O)CC2S(=O)(=O)C1(C)C (stereo not drawn) | 3.16 µM (active) | –
CC1(C)[C@H](C(=O)O)N2C(=O)C[C@H]2S1(=O)=O | 11.2 µM (active) | –
CCCCCN=C(N)N/N=C/c1c[nH]c2ccc(OC)cc12 | 3.16 µM (active) | –
C[C@]1(Cn2ccnn2)[C@H](C(=O)O)N2C(=O)C[C@H]2S1(=O)=O | 0.316 µM (active) | –
COc1cc(N)c(Cl)cc1C(=O)NC1CCN(Cc2ccccc2)CC1 | 39.8 µM (active) | –
CCNC(=O)N1CCN(CCCC(c2ccc(F)cc2)c2ccc(F)cc2)CC1 | 11.2 µM (active) | –
CCCCN1CCCC1C(=O)Nc1c(C)cc(C)cc1C (stereo not drawn) | – | inactive
N[C@H](C(=O)O)[C@@H](O)c1ccc(O)c(O)c1 | 20 µM (active) | –
CN(C)CCOC(c1ccccc1)c1ccccc1 | 17.8 µM (active) | –
Cc1c(C)n(Cc2ccccc2)c2ccc(C(=O)OCCN(C)C)cc12 | 3.16 µM (active) | –
COc1cc(N)c(Cl)cc1C(=O)NC1CCN(CCCOc2ccc(F)cc2)CC1OC (stereo not drawn) | 15.8 µM (active) | –
Nc1c2ccccc2nc2ccccc12 | – | inactive
COC(=O)C1=C(C)NC(C)=C(C(=O)OC(C)(C)CN(C)CCC(c2ccccc2)c2ccccc2)C1c1cccc([N+](=O)[O-])c1 (stereo not drawn) | 12.6 µM (active) | –
COCC(=O)O[C@]1(CCN(C)CCCc2nc3ccccc3[nH]2)CCc2cc(F)ccc2[C@@H]1C(C)C | 2.24 µM (active) | –
Cc1nc2sccn2c(=O)c1CCN1CCC(=C(c2ccc(F)cc2)c2ccc(F)cc2)CC1 | 15.8 µM (active) | –
CCOC(=O)C1=C(C)NC(C)=C(C(=O)OCC)C1c1ccccc1/C=C/C(=O)OC(C)(C)C | – | inactive
COc1ccc(-n2nc(CCC(=O)N(C)O)cc2-c2ccc(Cl)cc2)cc1 | 10 µM (active) | –
NC(=O)C1(N2CCCCC2)CCN(CCCN2c3ccccc3CCc3ccc(Cl)cc32)CC1 | 3.55 µM (active) | –
